{"source": "ChEMBL document CHEMBL4513216", "about": "“Probing the Open Global Health Chemical Diversity Library for Multistage-Active Starting Points for Next-Generation Antimalarials” (ACS Infect Dis, 2020)", "note": "Out of some 68,000 compounds screened, about 2,700 (4%) showed an effect of 50% or more. This is one part of a sample in which strong results are shown more often than they occur.", "data": [{"tested_on": "Plasmodium berghei", "experiment": "Screen against P. berghei liver stage (PbLuc), transformed with Luciferase, at 2uM", "type": "functional, HepG2", "settings": "tested at 2 uM", "units": {"INHIBITION": "%"}, "values": [{"smiles": "CC(=O)N1CCCC(c2cnc(-c3c(C)nn(C)c3C)cn2)C1", "note": "(stereo not given)", "INHIBITION": 20.08}, {"smiles": "Cc1nc(CN2CCCC2Cn2cncn2)no1", "note": "(stereo not given)", "INHIBITION": -21.93}, {"smiles": "CCOC(=O)c1cnn(-c2cc(Oc3cccc(C)c3)ncn2)c1N", "INHIBITION": -58.53}, {"smiles": "Cc1ncccc1CNC(CCO)C1CCCCC1", "note": "(stereo not given)", "INHIBITION": -16.72}, {"smiles": "CO[C@@H]1CC[C@H]2[C@H]1OCCN2C(=O)c1ccc(C)nc1", "INHIBITION": 29.89}, {"smiles": "O=C(NCC1CCOC1)c1csc(-c2ccc(Cl)cc2)n1", "note": "(stereo not given)", "INHIBITION": 5.09}, {"smiles": "Cc1cccc(CN2CCC(n3cc(CCO)nn3)CC2)c1C", "INHIBITION": 55.36}, {"smiles": "COC(=O)c1cccc(S(=O)(=O)NC(=O)c2ccccc2F)c1", "INHIBITION": 0}, {"smiles": "CN(C)CC1(O)CCCN(c2noc(-c3ccccc3)n2)CC1", "note": "(stereo not given)", "INHIBITION": 12.55}, {"smiles": "Cc1ccc(CN2CCCn3c(nc(Cn4ccnc4)cc3=O)C2)o1", "INHIBITION": 33.97}, {"smiles": "CC1CN(Cc2ccccc2)CCCN1CCS(C)(=O)=O", "note": "(stereo not given)", "INHIBITION": -7.07}, {"smiles": "O=C(c1cc(COc2ccc3c(c2)OCO3)[nH]n1)N1CCSCC1", "INHIBITION": 14.46}, {"smiles": "N[C@H]1CN(C(=O)c2ccc(Cl)cc2O)C[C@@H]1C1CC1", "INHIBITION": -6.83}, {"smiles": "Cc1nc(CN2CCN(c3nc4c(s3)c(C)nn4C)CC2)cs1", "INHIBITION": 36.88}, {"smiles": "Cc1cccnc1CC(C)Nc1nc(N)nc2c1CCNC2", "note": "(stereo not given)", "INHIBITION": 22.63}, {"smiles": "Cn1cc(C(=O)Nc2cccc(F)c2)ccc1=O", "INHIBITION": -66.38}, {"smiles": "O=C(Cn1cc(C(=O)O)ccc1=O)Nc1cc(F)ccc1F", "INHIBITION": 63.46}, {"smiles": "CN1CCOC(C(=O)N(C)c2ccc3c(c2)CCO3)C1", "note": "(stereo not given)", "INHIBITION": -30.56}, {"smiles": "CNC(=O)c1ccc(N(C)C2CCC2)nn1", "INHIBITION": 67.28}, {"smiles": "COCc1nc(C(=O)N2CCCC(n3cccn3)C2)cs1", "note": "(stereo not given)", "INHIBITION": 21.89}, {"smiles": "Cc1n[nH]cc1CNC(C)c1cccc(N2CCCC2=O)c1", "note": "(stereo not given)", "INHIBITION": 11.31}, {"smiles": "O=C1N(Cc2ccccc2)C[C@H]2CN(Cc3ccccc3Cl)CCN12", "INHIBITION": 64.44}, {"smiles": "COc1ccc2c(c1)C1(CCN(Cc3cnn(C)c3)CC1)N(C)CC2", "INHIBITION": 21.14}, {"smiles": "CCn1c(Cn2cncn2)nnc1C1CCN(C2CCNCC2)CC1", "INHIBITION": 19.49}, {"smiles": "Cc1nnc(CN2CCOC(c3ccc(Cl)cc3)C2)o1", "note": "(stereo not given)", "INHIBITION": 57.75}, {"smiles": "CCc1cc(NCCNc2ccncc2C)n2nc(C)c(C)c2n1", "INHIBITION": -7.77}, {"smiles": "O=C(Nc1ccc2c(c1)OC1(CCCCC1)O2)c1ccc(=O)[nH]n1", "INHIBITION": -5.9}, {"smiles": "CCC(C(=O)NC1CCCCC1)n1cccc(OC)c1=O", "note": "(stereo not given)", "INHIBITION": -6.88}, {"smiles": "COc1ccc(CN2CCC3(CCCN(c4ncc(F)cn4)C3)C2)cc1", "note": "(stereo not given)", "INHIBITION": -50.35}, {"smiles": "CN(C)C(=O)c1ccccc1NC(=O)N[C@@H]1c2ccccc2C[C@@H]1O", "INHIBITION": 42.32}]}]}
